The source of these data is article PMC12136788.

The full ranking holds about 5,800 sequences; the median of “enrichment r” is about 0.68, and the highest 2% start at about 11. This is one part of a sample in which the highest values are shown more often than they occur.

T1: UNK ZnF1-6 (called full-length) (human, UniProt Q9C0B0 30-357)
T1 sequence: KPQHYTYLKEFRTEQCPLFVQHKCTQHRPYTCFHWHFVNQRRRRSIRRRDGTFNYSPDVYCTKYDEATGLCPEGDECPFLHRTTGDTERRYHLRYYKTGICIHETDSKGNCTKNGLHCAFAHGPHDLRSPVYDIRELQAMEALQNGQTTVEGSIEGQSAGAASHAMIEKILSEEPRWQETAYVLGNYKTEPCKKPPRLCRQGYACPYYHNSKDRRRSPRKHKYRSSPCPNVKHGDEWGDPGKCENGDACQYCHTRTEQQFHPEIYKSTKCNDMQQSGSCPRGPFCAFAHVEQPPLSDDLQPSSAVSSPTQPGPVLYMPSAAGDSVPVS

B1: chr4:113382420:113382521:+|3pUTR|ENSG00000145362|msi1|FALSE|bound_elsewhere (ssRNA)
RNA: GGGAGUUCUACAGUCCGACGAUCUCUUCAGGUCUUUAGAUCUUGGACAAGUUGGCAGGGUAUUUUAAAAGCUAUAACUACUGUAGUUUUCCAGUUUUCAUUGCUGCUUUAGCAAACCACGCUGUCUUACAGUGGUACUUUCUUCAACAGAGGAUUGAGCAUCA
B2: chr2:171482635:171482736:+|3pUTR|ENSG00000115827|unk|FALSE|unique (ssRNA)
RNA: GGGAGUUCUACAGUCCGACGAUCCAAGAGUGUUUCAGAAUAGGAUGUCUUAAGACUUCAGUCAUGUCAGAGAUUUUUUUUUUUAGGUGAUUAUUGAGUUUCUCCUUCUCCUUUAAGUCAUCACCUUCCUUUUAUGAAAUGAUACAACAGAGGAUUGAGCAUCA
B3: chr9:104535772:104536723:-|CDS|ENSG00000204246|control|control|control (ssRNA)
RNA: GGGAGUUCUACAGUCCGACGAUCGACAAGCUCAUUUCUCUGUUUUAUGGGGUAGUGACACCCAUGCUGAAUCCUAUACUCUAUAGCUUGAGAAAUAAGGAUGUAAAAGCUGCUGUAAAAUAUUUGCUGAACAAAAAACCAAUUCAACAGAGGAUUGAGCAUCA
B4: chr8:23842113:23842214:-|3pUTR|ENSG00000159167|msi1|FALSE|unique (ssRNA)
RNA: GGGAGUUCUACAGUCCGACGAUCACUUUAGACAUUUUUGUGCCAUUAUAUUUGCAUUAUGUAUUUAUAAUUUAAAUGAUAUUUAGGUUUUUGGCUGAGUACUGGAAUAAACAGUGAGCAUAUCUGGUAUAUGUCAUUAUUUAUCAACAGAGGAUUGAGCAUCA
B5: ENSG00000112936:stop:overlap|stop_codon|ENSG00000112936|stop_codon|NA|stop_codon (ssRNA)
RNA: GGGAGUUCUACAGUCCGACGAUCGAUGCAGAGGGCAGAGCAUCUCUGUCACCAGCAUAAGGCCUUGUGCUGCGGAAACCCAGUAGGCUCCUGGAGGCCCUGGUCAGCUUGCUUGGAAUCCAGCAGGCAGCUGGGGCUGAGUGACAACAGAGGAUUGAGCAUCA
B6: ENSG00000170312:stop:overlap|stop_codon|ENSG00000170312|stop_codon|NA|stop_codon (ssRNA)
RNA: GGGAGUUCUACAGUCCGACGAUCGCAAAAUGGCACUGAAUCAUCCAUAUUUUAAUGAUUUGGACAAUCAGAUUAAGAAGAUGUAGCUUUCUGACAAAAAGUUUCCAUAUGUUAUAUCAACAGAUAGUUGUGUUUUUAUUGUUACAACAGAGGAUUGAGCAUCA
B7: chr2:69942770:69942871:+|3pUTR|ENSG00000059728|unk|FALSE|unique (ssRNA)
RNA: GGGAGUUCUACAGUCCGACGAUCUGUUUCCAGAUGUUUCUUUAUGUAAAUAUGACGCCAAUGUAAAUCCUGUGUCAAGAUCAUAGAGAAUGGUGCUUUUUACUACAGUUAGCACAUGCAUUUUUAGAAACUACUACAUGUUUUCAACAGAGGAUUGAGCAUCA
B8: ENSG00000114439:stop:overlap|stop_codon|ENSG00000114439|stop_codon|NA|stop_codon (ssRNA)
RNA: GGGAGUUCUACAGUCCGACGAUCUUCAUUGUAAAACAUUGUGCUUUACCUACUACCCUAGCCUUGUCUUUACCGAGGGAUGCUAGUGAGUCCAAGUGGUGGAAAAUAUAGACUGCAAACAAGUGCUUGUUGCCCCACACGGCCCAACAGAGGAUUGAGCAUCA
B9: ENSG00000117906:stop:overlap|stop_codon|ENSG00000117906|stop_codon|NA|stop_codon (ssRNA)
RNA: GGGAGUUCUACAGUCCGACGAUCAGUCCUUUAGGAAGCAUCAAUGUGGAGGUUUGGGGCUCCAUCCUCAGAGCCAGUCUGCUUAGCUUCACAUUUAGCUCCAGCACUUCACGGUUGUGUAACUUUGGCUUCACUUAAAGGACACAACAGAGGAUUGAGCAUCA
B10: chr12:104348774:104348848:+|3pUTR|ENSG00000198431|msi1_unk|total|mutant (ssRNA)
RNA: GGGAGUUCUACAGUCCGACGAUCCGUUGUCAAGUUUUCCCGGGUUGAAUUUUUUUCUUUUUUCUCCAUGGUGUUAAUGAUAUCCGAGAUGAAAAACGUCCGCAGUUGAUUUUUGUCCAAAAGCAAGUCAUGGCCCGAGUAUCCCAACAGAGGAUUGAGCAUCA
B11: chr10:62094764:62094865:+|3pUTR|ENSG00000150347|msi1|FALSE|unique (ssRNA)
RNA: GGGAGUUCUACAGUCCGACGAUCGAUGAACUCCCCAACCCACUGUGCCCCUCCCGCAACACUACCAGUAGACUUUAGAACCAUAGUUAACUAAGUCUUUUACCUCUGAGAUACUUAAUUCUGGGAAAAUUGGUGACAAUUUUCCAACAGAGGAUUGAGCAUCA
B12: chr3:98797553:98797658:-|3pUTR|ENSG00000057019|msi1|FALSE|unique (ssRNA)
RNA: GGGAGUUCUACAGUCCGACGAUCAUUUCAUUCAUUGAAGAAUCAAUACAUAUUUUGUUUCAAAAUGUUUGAAACAAAAGACAUAGAUGGUAGACUUUUAUUAAAACAUAUAUGGAUGUGGAAAGCACAUAUAUUAAUGCAGUCCAACAGAGGAUUGAGCAUCA
B13: chr1:42278343:42278454:-|CDS|ENSG00000198815|unk|FALSE|bound_elsewhere (ssRNA)
RNA: GGGAGUUCUACAGUCCGACGAUCAAAAAGAAAAUGACUUUAAGUGAAAUUUAUCAGUGGAUUUGUGAUAACUUCCCAUAUUAUAGAGAGGCUGGCAGUGGUUGGAAGGUAAGGAUUUUAUUUAAAUUAUUACUUUUAUGAAGUCAACAGAGGAUUGAGCAUCA
B14: chrX:115010634:115010735:-|CDS|ENSG00000123496|msi1|FALSE|unique (ssRNA)
RNA: GGGAGUUCUACAGUCCGACGAUCUGGAUCAUCAGAGAACAAGCCUAUCAGAUCCAGUUAUUUCACUUUUCAGCUUCAAAAUAUAGGUGAUGUAAACCAACAAACAACUUCAAAUUCAUUGUUUCUAGUUUAGGCCAUUUACAACAACAGAGGAUUGAGCAUCA
B15: chr2:99394746:99394872:+|CDS|ENSG00000158417|unk|FALSE|unique (ssRNA)
RNA: GGGAGUUCUACAGUCCGACGAUCGAUGUGAGAAUUGAACGAGAUGCACAAGAAAUGGCUGAUAGUUUAGGAGUUAGAAUUUUUAGUGCAGAAAUUAUUUAUCAUUUAUUUGAUGCCUUUACAAAAUAUAGACAAGACUACAAGCAACAGAGGAUUGAGCAUCA
B16: chr4:65323451:65323552:-|3pUTR|ENSG00000145242|msi1|FALSE|unique (ssRNA)
RNA: GGGAGUUCUACAGUCCGACGAUCAUCAAGAAAAAGUACAAUACAGGGUGUAUAUUUAUUUUUUGUGUUAUAAAGUUUACUUUUAGUUGCUCUUCUAGAGAUUAUUAGGUAAUAAAUGUGUAUAUACUGUAUAAUUUGCAAUAUCAACAGAGGAUUGAGCAUCA
B17: chr15:100649042:100649144:+|3pUTR|ENSG00000183475|unk|FALSE|unique (ssRNA)
RNA: GGGAGUUCUACAGUCCGACGAUCUACCUCUGCUUUUCUUUUGCUGUGCUCUUGUUUUUAACUUAUUUUUUUUUUAACAACUGUAGUACACUACCCUGAGACACUGCAUCUCGAUUUCUAUCUCUAGUUAGAGUUGUACUUUUACAACAGAGGAUUGAGCAUCA
B18: chr16:21983864:21984660:-|three_prime_utr|ENSG00000155714|control|control|control (ssRNA)
RNA: GGGAGUUCUACAGUCCGACGAUCAAAGAAAAUUGAGCUGGCAAAAGAUGAAUCUUUCACAAGCAGUGAUGAUAAUGAAAAUGUAGAUUUAGAUAAAAGACUUCAAUAUUAUAGAUAUCCGUGGUCAACUGUGCAUCACCCUGCCAACAGAGGAUUGAGCAUCA
B19: chr12:95514132:95514176:+|3pUTR|ENSG00000111142|msi1_unk|FALSE|overlapping (ssRNA)
RNA: GGGAGUUCUACAGUCCGACGAUCCUUUUAAAUGCUAACUGUUUUUCCCCUUCCUGUCUAGGAAAAUGCUAUAAAGCUCAAAUUAGUUAGGAAUGACUUAUACGUUUUGUUUUGAAUACCUAAGAGAUACUUUUUGGAUAUUUACAACAGAGGAUUGAGCAUCA
B20: chr22:49888080:49888186:+|3pUTR|ENSG00000100426|unk|FALSE|unique (ssRNA)
RNA: GGGAGUUCUACAGUCCGACGAUCUGGCUUAUUAACAGGGAAGAAGCUUGUUAUAUUCCAGUUGUAAGAAUAGCCUUAGUGUUUAGAUUUUUUUAUGAUAGGGAAGAUGCGGCCAUCACUGGGAUAUUUUCAAAUCCCAAGGACCAACAGAGGAUUGAGCAUCA
B21: chr18:55223968:55224079:-|3pUTR|ENSG00000196628|unk|FALSE|unique (ssRNA)
RNA: GGGAGUUCUACAGUCCGACGAUCUAUAAAGCUUUGUUUGUCUAGUGCUCUUUUGCUAUAAAAUAGACUGUAGUACACCCUAGUAGGAAAAAAAAAAAACUAAAUUUAAAAAUAAAAAAUAUAUUUGGCUUAUUUUUCGCAGGACAACAGAGGAUUGAGCAUCA
B22: chr18:54155150:54155251:-|3pUTR|ENSG00000134046|unk|FALSE|unique (ssRNA)
RNA: GGGAGUUCUACAGUCCGACGAUCUUUCCACUGGCUUUUGCCUGUAAGAAAAAAAAUGUACCCGAGCACAUAGAGCUUUUUAAUAGCACUAACCAAUGCCUUUUUAGAUGUAUUUUUGAUGUAUAUAUCUAUUAUUCAAAAAAUCAACAGAGGAUUGAGCAUCA
B23: chr18:68676332:68676434:-|3pUTR|ENSG00000166479|msi1_unk|FALSE|overlapping (ssRNA)
RNA: GGGAGUUCUACAGUCCGACGAUCAUCAAGAUUAUGAGGUUAAAAAUAAUGUGGUUUUAUAUAGCAUAGUGGUUUUAUUUUGUUAGUUAUUUUUAAAGGAGAAGAAAUGUUACUUUUUAACUUUAUACUCAGUUGCAUUAUCAUCAACAGAGGAUUGAGCAUCA

For the experiment, the target named is T1, UNK ZnF1-6 (called full-length). As to the kind of experiment: nsRBNS (natural sequence RNA bind-n-seq); RBNS binding buffer (assumed for nsRBNS): 25 mM Tris pH 7.5, 150 mM KCl, 3 mM MgCl2, 0.01% Triton X-100, 500 ug/ml BSA, 20 U/ml SUPERase-In, 4 C; UNK is unkempt and MSI1 is Musashi-1; names of the RNAs are library labels; protein concentration not given here; high values mean tight binding.
For the molecule B1, the binding signal came to 0.392 enrichment R.
The value for B2 was 1.03 enrichment R; that for B3 was 0.451 enrichment R; that for B4 was 3.25 enrichment R.
The value for B5 was 0.329 enrichment R; that for B6 was 0.706 enrichment R; that for B7 was 0.538 enrichment R.
The molecule B8 returned a binding signal of 0.604 enrichment R.
Then B9, with 0.657 enrichment R.
B10: the binding signal is 0.359 enrichment R.
The value for B11 was 3.7 enrichment R.
B12 gave a binding signal of 1.11 enrichment R.
The value for B13 was 3.38 enrichment R.
The value for B14 was 0.759 enrichment R; that for B15 was 15.9 enrichment R; that for B16 was 3.94 enrichment R.
The value for B17 was 5.29 enrichment R; that for B18 was 2.22 enrichment R.
Regarding B19, the binding signal stood at 2.63 enrichment R.
Then B20, with 11.3 enrichment R; and B21, with 39.5 enrichment R; and B22, with 5.14 enrichment R.
The value for B23 was 48.4 enrichment R.
